Compound activity deposited in PubChem by National Center for Advancing Translational Sciences (NCATS).
Shiga inhibitor: blocks Shiga toxin action in Vero cells | Vero cells, Shiga toxin protein synthesis inhibition reporter | inhibition, % at 38.7 µM | hit rate 9.2% among 290,000; in the data active = inhibition mostly above about 28%, no sharp cut-off; inactive = mostly below about 43%; also: 0% is about no effect
MARV entry inh: Marburg virus entry inhibition; Marburg virus pseudotyped entry inhibition, cell reporter; hit rate 1.8% among 300,000; Potency, µM (titrated, usually from 37.8 µM), for inactives: at the top dose activity change, negative = inhibition, usual class: inhibitors; calls by dose curve; tested in HEK293 cells; also: potency is read from the fitted curve at half-maximal effect; % is scaled to controls: 0 for no effect and ±100 for the full control effect
Lassa entry inh: blocks Lassa virus binding to or entry into cells. Lassa virus pseudotype entry inhibition, cell reporter. Potency, µM (titrated, usually from 37.9 µM), inactives show at the top dose activity change, negative = inhibition, hits mostly inhibitors. hit rate 1.2% among 300,000; calls by dose curve; tested in HEK293 cells; also: potency is read from the fitted curve at half-maximal effect; % is scaled to controls: 0 for no effect and ±100 for the full control effect; nearly all actives have a fitted effect of over 50% in size
FMDV inh: foot and mouth disease virus antiviral activity; AID 1159524; Potency, µM (highest dose often 57.9 µM), without a hit: at the highest dose activity change, negative = inhibition, most hits filed as inhibitors; hit rate 1.2% among 410,000; FMDV antiviral cell-based qHTS; calls by dose curve; tested in HEK293T cells; also: read-out not given here; potency is read from the fitted curve at half-maximal effect; % is scaled to controls: 0 for no effect and ±100 for the full control effect; nearly all actives have a fitted effect of over 45% in size
HCV inh: inhibitors of hepatitis C virus infection. Huh7.5.1 HCVcc-Cre infection, luciferase reporter, 44 h. Potency, µM (doses to about 41.8 µM), inactives show at the top dose activity change, negative = inhibition, hits mostly inhibitors. hit rate 3.4% among 340,000. AID 651820; active = well fitted inhibition curve with a large enough effect; inconclusive = small, poorly fitted or top-dose-only effect, or another doubt; inactive = no such curve, though single readings can be large or run the other way; also: potency is read from the fitted curve at half-maximal effect; % is scaled to controls: 0 for no effect and ±100 for the full control effect
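After 44 h co-culture of compound, cells and HCVcc-Cre (~0.5 moi), substrate is added for 15 min at room temperature and luciferase measured over 15 sec. Cells were seeded at 1,000/well and pre-cultured 4 h.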
CHX counter: affects cycloheximide protein synthesis inhibition readout, counter-screen; max response, %; cell reporter, cycloheximide protein synthesis inhibition counterscreen; hit rate 12% among 300,000; in the data active = max response mostly above about 13%, no sharp cut-off; inactive = mostly below about 14%; also: read at 38.3 µM for the half of the compounds with a filed dose; 0% is about no effect
Starred values were filed as active, the others as inactive; ? = inconclusive; · = no result given; ! = not confirmed by another sample; [ ] = remark or other dose. Shown are actives, neighbours in structure and some others; about 13% of the full set was active somewhere.

SMILES | Shiga inhibitor | MARV entry inh | Lassa entry inh | FMDV inh | HCV inh | CHX counter
COc1ccc(-c2cc(=Nc3ccccc3)c3cc(C)ccc3o2)cc1 | 97* | ? | -5% | 59% | 3% | 86*
C/C(=N\OCC(=O)NC(C)C)c1cccs1 | -4 | · | · | 4% | 10% | 12
CC(=O)Oc1ccccc1-c1nc(/C=C/c2ccccc2)no1 | 63* | 0% | ? | -15% | ? | 47*
O=C1CC(c2ccccc2Cl)=NN(c2ncnc3ccccc23)C1=O | 94* | -14% | -4% | 64% | 12% | 41*
C/C(=N\NC(=O)c1cccc(O)c1)c1cccc(NC(=O)c2ccc(F)cc2)c1 | 68* | · | · | 27% | ? | 41*
Cc1ccc(/C=C/C(=O)c2ccccc(=O)c2O)cc1C | 77* | 16µM* | ? | ? | ? | 51*
CC(=O)N[C@@H]1CC[C@@]2(O)[C@H]3Cc4ccc(O)c5c4[C@@]2(CCN3CC2CC2)[C@@H]1O5 | · | · | · | -22% | 27% | ·
COc1cc(OC)c(NC2=CC(=O)C(=O)c3ccccc32)cc1Cl | 4 | · | · | ? | 5µM* | 10
Cc1ccc(OC2=NS(=O)(=O)c3ccccc32)cc1 | 21 | ? | ? | 8% | 6% | -3
Nc1ncnc2c1ccn2[C@@H]1O[C@H](CO)[C@@H](O)[C@H]1O | 22 | · | · | ? | 35µM* | -7
O=C1NC[C@H](Cc2ccccc2)N(C[C@@H]2CCCN2C[C@H](Cc2ccc(O)cc2)N2C[C@H](Cc3ccc(O)cc3)N(CC3CCCCC3)C(=O)C2=O)C1=O | · | · | · | -12% | · | ·
COc1ccc(N2CC(NS(=O)(=O)c3ccc4ccccc4c3)CC2=O)cc1OC (stereo not drawn) | · | -8%[46.1 µM] | -16% | 24% | 5%[8.37 µM] | ·
COc1ccc(Cl)cc1NC(=O)CN(c1ccccc1)S(=O)(=O)N(C)C | -10 | ? | ? | -17% | ? | -2
COc1ccc(CCC(=O)N/N=C\c2cccs2)cc1 | -3 | -13% | ? | 1% | 13% | 21
Cn1ccsc1=NC(=O)c1ccc(OC(F)(F)F)cc1 | 83* | ? | -3%[46.1 µM] | 29% | -1% | 36*
c1ccc(CSc2nnc(-c3cccnc3)o2)cc1 | 74* | 12% | 18% | 51% | 14% | 31*
COc1ccc(NC(=O)CN2C(=O)NC(C)(C3CCCCC3)C2=O)c(OC)c1 (stereo not drawn) | · | -8% | -5% | 7% | -8% | ·
Nc1ncnc2c1ncn2[C@@H]1O[C@H](COP(=O)(O)OP(=O)(O)OP(=O)(O)O)[C@@H](O)[C@H]1O | · | · | · | -16% | 0.56µM* | ·
Cc1ccc(C)n1-c1nn(S(=O)(=O)c2cccc(C(F)(F)F)c2)c2cccc(F)c12 | -6 | ? | 1%[46.1 µM] | -21% | -13% | 6
COc1ccc(NC(=S)NC(C)Cc2cccs2)cc1 (stereo not drawn) | 68* | · | · | 78% | 9% | 29*
CCOC(=O)c1c(N)sc(N)c1C(=O)OCC | -7 | -11% | -4% | 32µM* | 12% | 0
O=C(/C=C/c1ccc(F)cc1)c1ccc(N2CCOCC2)cc1 | 14 | 15%[46.1 µM] | 42% | 5% | 18% | 4
CCOC(=O)C(=O)/C(C#N)=C/Nc1ccccc1 | -11 | 19% | -1% | -12% | -4% | -1
Fc1ccc(C2CC(c3ccco3)=Nc3ccccc3S2)cc1 (stereo not drawn) | 25 | · | · | 6% | 10% | 10
O=C(CN1CCN(CC(=O)Nc2ccccc2Cl)CC1)NCC1(N2CCCCC2)CCCCC1 | · | · | · | -10% | 1% | ·
CON(C)c1nc(Oc2ccc(=O)[nH]n2)nc(N(C)C)n1 | 4 | 3% | 20% | 13% | 8% | -2
O=C(Nc1cccc([N+](=O)[O-])c1)C1CC(=O)N(C2CCCCC2)C1 (stereo not drawn) | 7 | -4%[14.2 µM] | -22% | 30% | 17% | -4
O=C(NCC(=O)N1CCCCCC1)c1ccc(Cl)cc1 | 65* | ? | 20% | 46% | 2% | 29*
NNC(=O)c1cc(O)c(O)c(O)c1 | 13 | ? | -21% | -16% | 24% | -3
